Assay outcomes as filed in PubChem BioAssay.
GPR151 activ: activators of human GPR151; AID 1508602; PathHunter beta-arrestin GPR151 cells, luminescence; hit rate 1% among 650,000; activation, % at 11.2 µM; in the data active = activation above about 4.9%;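 note: 0% = median of compound wells and 100% = cells with positive control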
TEAD-YAP inh: TEAD-YAP interaction inhibition; inhibition, % at 9.12 µM; hit rate 1.4% among 640,000; HEK-TIYL cells, TEAD-Gal4/YAP UAS-luciferase luminescence; in the data active = inhibition above about 32%;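 note: 0% = median of test compound wells and 100% = reference inhibitor wells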
FBW7 activator: human FBW7 E3 ligase activation, primary screen | Q969H0 | AlphaScreen FBW7–phospho-cyclin E peptide binding, activator screen | normalized activity (activation), % at 26.1 µM | hit rate 0.13% among 650,000 | AID 1259310; in the data active = normalized activity above about 1.9%;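 note: purified mutant Fbw7 with reduced substrate affinity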
Target sequence (Q969H0 whole entry, looked up): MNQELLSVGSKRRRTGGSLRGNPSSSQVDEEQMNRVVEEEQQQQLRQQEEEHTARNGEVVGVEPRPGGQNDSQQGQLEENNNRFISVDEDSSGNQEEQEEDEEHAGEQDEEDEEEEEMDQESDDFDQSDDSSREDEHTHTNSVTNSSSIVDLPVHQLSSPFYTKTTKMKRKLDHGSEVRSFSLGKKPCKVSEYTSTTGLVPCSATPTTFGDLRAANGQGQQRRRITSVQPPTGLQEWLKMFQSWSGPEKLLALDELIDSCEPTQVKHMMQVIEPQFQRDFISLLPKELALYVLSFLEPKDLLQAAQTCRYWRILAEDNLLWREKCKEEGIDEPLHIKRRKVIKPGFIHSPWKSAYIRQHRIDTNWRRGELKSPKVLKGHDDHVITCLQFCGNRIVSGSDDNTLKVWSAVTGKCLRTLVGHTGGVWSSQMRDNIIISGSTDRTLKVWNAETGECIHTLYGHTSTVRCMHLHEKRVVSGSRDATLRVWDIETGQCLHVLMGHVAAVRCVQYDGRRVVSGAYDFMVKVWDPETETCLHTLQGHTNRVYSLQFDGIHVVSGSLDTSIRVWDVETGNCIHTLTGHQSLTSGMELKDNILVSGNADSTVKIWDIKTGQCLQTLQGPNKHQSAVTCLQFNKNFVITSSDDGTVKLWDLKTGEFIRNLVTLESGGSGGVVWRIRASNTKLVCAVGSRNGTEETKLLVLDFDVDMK
MITF inh: inhibitors of human MITF; O75030; AlphaScreen MITF homodimerization, bead proximity signal; inhibition, % at 2.6 µM; hit rate 0.91% among 650,000; AID 1259374; in the data active = inhibition above about 50%;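 note: 0% = vehicle wells with protein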
GPR151 conf act: confirmation of human GPR151 activators; shares compounds with GPR151 activ; GPR151 PathHunter beta-arrestin cells, luminescence, 90 min; % of EA-reagent control over plate median; activation, % at 11.2 µM; 6,700 tested, under 10 active;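 active = mean percent activation across replicates above the confirmation screen cutoff of 4.91%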
GPR119 counter: GPR119 activation, counter-screen for GPR151 activators | hit rate 0.3% among 6,700 | shares compounds with GPR151 activ | activation, % at 11.2 µM | GPR119 PathHunter beta-arrestin cells, luminescence, 90 min; 0 = compound-well median, 100 = enzyme-acceptor control;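 active = mean percent activation in the counterscreen above 29.09%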;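 note: counterscreen on off-target GPR119 to flag nonselective hits from the GPR151 activator screen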
* = called active by the depositor; / = no result shown. Most compounds without a hit are left out; they make up all but 3.4% or so of the library.

SMILES | GPR151 activ | TEAD-YAP inh | FBW7 activator | MITF inh | GPR151 conf act | GPR119 counter
Cc1n[nH]c(C)c1CCC(=O)N/N=C/c1ccc(Cl)cc1 | 6.0* | 0 | 0 | 13 | 0 | 4
O=C(O)C1CCCN(C2CCN(CCc3ccccc3)CC2)C1 (stereo unspecified) | 1 | -13 | 0 | -3 | / | /
CCC(C)(C)n1nnnc1C(c1ccc(C)cc1)N1CCN(Cc2cccnc2)CC1 (stereo unspecified) | 6.4* | -12 | 0 | 5 | 0 | 11
COc1cc(OCC(=O)O)cc(OC)c1OC | 3 | 0 | 0 | 14 | / | /
CCN(CC)CCn1c(N)c(C(=O)Nc2ccccc2C)sc1=S | 6.0* | 2 | 0 | 3 | 1 | 10
Cc1ccc(C)c(S(=O)(=O)NC(C)C(=O)Nc2ccc(Cl)c(Cl)c2)c1 (stereo unspecified) | 5.9* | 3 | 0 | 2 | 0 | -7
O=C1CCC(CCC(=O)N2CCC(c3ccccc3Cl)C2)(Cc2ccco2)N1 (stereo unspecified) | -1 | -8 | 0 | 0 | / | /
CCOc1cccc(C2NC(=O)NC(C)=C2C(=O)OC2CCCCCC2)c1 (stereo unspecified) | 5.7* | -11 | 0 | 6 | 0 | 3
COc1ccccc1N1CCN(C(=O)CCCCCn2c(=S)[nH]c3ccccc3c2=O)CC1 | -1 | 15 | 0 | 3 | / | /
CS(=O)(=O)Nc1ccc(C(=O)Nc2ccc3ccccc3c2)cc1 | -3 | -35 | 0 | 1 | / | /
CCOC(=O)CNC(=O)CSc1nnc(NC(=O)C(C)(C)C)s1 | 5.2* | 10 | 0 | -1 | 1 | 16
COc1ccc(C(=O)COC(=O)C(NC(=O)c2ccc(Cl)cc2)C(C)C)cc1 (stereo unspecified) | 1 | 9 | 0 | 0 | / | /
CN(C)c1ccc(C(=S)N2CCOCC2)cc1 | 9.7* | 0 | 0 | -3 | 0 | -7
CCCCOc1ccc(/C=C/C(=O)N2CCCCC2)cc1 | 5.6* | -38 | 0 | 3 | 1 | -7
CC1CCCCN1c1ncccc1C(=O)NCC1CCCO1 (stereo unspecified) | 0 | -16 | 0 | -10 | / | /
CC(=O)Nc1ccc(Nc2nc(-c3c(C)nn(C)c3C)nc3nc[nH]c23)cc1 | 0 | -9 | 0 | 14 | / | /
CC(=O)N1CCc2cc(Br)cc(S(=O)(=O)NC3CCCc4ccccc43)c21 (stereo unspecified) | 5.1* | -11 | 0 | 13 | 0 | 11
Cc1nc(NC2=NCN(Cc3cccnc3)CN2)nc2ccccc12 | 7.7* | 4 | 0 | 13 | 0 | 3
COCCCNC(=O)COc1ccc(C)c(C)c1 | 10* | 1 | 1 | 5 | 0 | -15
COC(=O)c1sc2ncn(Cc3ccc(Br)cc3)c(=O)c2c1C | 3 | 10 | 0 | -1 | / | /
COc1cc(Nc2nc(-c3ccc(N4CCOCC4)nc3)nc3c2ncn3Cc2ccc(C(F)(F)F)cc2)cc(OC)c1OC | 6.6* | -7 | 0 | 8 | -1 | -7
Cc1cc(SCc2ccccc2Cl)nc(=O)[nH]1 | 7.6* | -14 | 0 | -9 | 0 | 5
COc1ccc(CCN(C)C2CCCN(Cc3c(C)nn(C)c3Cl)C2)cc1OC (stereo unspecified) | 5.9* | 9 | 0 | 12 | 0 | 4
Cc1ccc(NC(=O)c2nn3c(C(F)(F)F)cc(-c4ccc(Br)cc4)nc3c2Cl)cc1C | 0 | -3 | 0 | -1 | / | /
Cc1ccc(NS(=O)(=O)c2ccc(NC=O)cc2)cc1C | 5.8* | 15 | 0 | 5 | 0 | -2
SMILES | GPR151 activ | TEAD-YAP inh | FBW7 activator | MITF inh | GPR151 conf act | GPR119 counter
CC(=NC1CC(C)(C)NC(C)(C)C1)c1c(C)[nH]n(-c2ccc([N+](=O)[O-])cc2)c1=O | 6.3* | 9 | 0 | 0 | -1 | -7
COc1ccc(CNC(=O)CS(=O)(=O)Cc2nc(-c3ccc(C)cc3)oc2C)cc1 | -1 | 1 | 0 | 9 | / | /
CCCCC[C@@](C)(O)/C=C/[C@@H]1C(C/C=C\CCCC(=O)O)[C@@H](O)C[C@H]1O (stereo partly specified) | 7.1* | / | / | 10 | 0 | 7
O=C(CCC1CCCCC1)Nc1c2c(nn1-c1ccc(Cl)cc1)CSC2 | 1 | 7 | 0 | 23 | / | /
C=CCc1cc(/C=C2/C(=O)NC(=O)N(c3ccc(OCC)cc3)C2=O)ccc1O | 9.3* | 8 | 0 | 16 | 1 | -2
O=S(=O)(Nc1ccc2c(c1)OCCO2)c1ccc(Cl)cc1 | -1 | -8 | 0 | 5 | / | /
Cc1ccccc1Cc1c(C)nc2c(C(=O)N3CCN(c4cccc(Cl)c4)CC3)cnn2c1C | 3 | 4 | 0 | 6 | / | /
CCC(=O)OCCN1C(=O)c2cccc3c(N4CCOCC4)ccc(c23)C1=O | -1 | -3 | 0 | -12 | / | /
N#Cc1ccccc1Nc1cc(NC(=O)Cc2ccc(F)cc2)ncc1C(F)(F)F | 0 | 20 | 0 | 17 | / | /
O=C(/C=C/c1ccc([N+](=O)[O-])cc1)N1CCCc2ccccc21 | 1 | -7 | 0 | 28 | / | /
Cc1ccc(-c2nnc(C3CCN(S(=O)(=O)c4ccc(Cl)s4)CC3)o2)cc1 | 7.0* | 5 | 0 | 0 | 0 | -1
O=C(NCCc1nnc2n1CCN(Cc1ccc(O)cc1)CC2)c1ccoc1 | 2 | 0 | 0 | 1 | / | /
CSc1ccc(/C=C2/C(=O)ON=C2c2ccccc2)cc1 | 1 | -7 | 0 | 38 | / | /
Cc1cc(C(F)(F)F)c2c(N)c(C(=O)NCc3cccs3)sc2n1 | -2 | -8 | 0 | 8 | / | /
Cc1cc(Cl)c(S(N)(=O)=O)cc1OCC(=O)NC1CCCCC1 | 1 | -3 | 0 | 1 | / | /
CC(=O)c1cc(C)ccc1OC(=O)c1ccc([N+](=O)[O-])cc1 | 6.4* | -1 | 0 | 8 | 1 | -9
O=C(CS(=O)CC(=O)Nc1ccc2c(c1)OCCO2)Nc1ccc(F)cc1 (stereo unspecified) | 0 | -2 | 0 | -3 | / | /
COc1ccc(CCNc2nc(Nc3ccc(-n4ccnc4)cc3)ncc2C)cc1 | 4.9* | 18 | 1 | 7 | 0 | -8
COc1cc(CN2CCNC(=O)C2CC(=O)N(C)Cc2ccccc2)cc(OC)c1 (stereo unspecified) | 0 | -4 | 0 | -10 | / | /
COc1ccc2[nH]cc(CCNC(=O)c3ccc(Br)cc3)c2c1 | 9.4* | -3 | 0 | -3 | 0 | -6
CCCCOc1ccc(C2C3=C(CC(C)(C)CC3=O)Nc3ccccc3N2C(=O)CC)cc1 (stereo unspecified) | 6.7* | 5 | 0 | -9 | 1 | 10
CCN(CC)c1ccc(NC(=O)C2CC3CCCN3C23C(=O)N(C)c2ccccc23)c(C)c1 (stereo unspecified) | 0 | -6 | 0 | 5 | / | /
